Bioassay records deposited in PubChem by National Center for Advancing Translational Sciences (NCATS).
12-LOX inh = blocks human arachidonate 12S-lipoxygenase; 580,000 compounds, 1.1% hits; Potency, µM (titrated, usually from 108 µM), usual class: inhibitors; P18054; purified 12hLO, xylenol orange hydroperoxide absorbance
Target sequence (P18054 whole entry, looked up): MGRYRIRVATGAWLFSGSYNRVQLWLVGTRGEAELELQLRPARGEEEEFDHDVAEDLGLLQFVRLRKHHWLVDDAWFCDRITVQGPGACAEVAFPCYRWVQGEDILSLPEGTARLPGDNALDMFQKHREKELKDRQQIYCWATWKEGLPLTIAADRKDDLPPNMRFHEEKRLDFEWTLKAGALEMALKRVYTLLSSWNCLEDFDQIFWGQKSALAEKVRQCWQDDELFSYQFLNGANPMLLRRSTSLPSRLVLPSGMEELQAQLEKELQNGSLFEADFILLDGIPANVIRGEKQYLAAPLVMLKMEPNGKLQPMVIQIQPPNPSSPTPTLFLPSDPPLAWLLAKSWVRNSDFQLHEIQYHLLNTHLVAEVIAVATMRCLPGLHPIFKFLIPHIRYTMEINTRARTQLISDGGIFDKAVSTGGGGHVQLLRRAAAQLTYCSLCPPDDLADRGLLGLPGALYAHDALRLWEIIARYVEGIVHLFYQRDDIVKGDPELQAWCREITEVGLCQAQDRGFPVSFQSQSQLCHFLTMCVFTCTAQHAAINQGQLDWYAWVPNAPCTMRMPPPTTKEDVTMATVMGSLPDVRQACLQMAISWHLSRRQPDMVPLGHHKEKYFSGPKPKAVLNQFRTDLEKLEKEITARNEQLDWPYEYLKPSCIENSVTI
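Purified human 12hLO (150 nM final) in 25 mM Hepes, 0.01% Triton X-100, pH 7.0 was preincubated 15 min at room temperature with compound. Then 40 uM arachidonic acid was added, 30 min. Hydroperoxide was read by Fe-XO absorbance ratio 573/405 nm.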
IL-1B inflam inh = inflammasome signaling inhibition, IL-1 beta readout. THP-1 LPS/ATP IL-1B secretion, AlphaLISA, 16 h; stronger effect = lower value. activity change, % at 57.5 µM. 360,000 compounds, 4.7% hits; in the data active means activity change below about -50%; inconclusive means mostly about -30% to -49%
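THP-1 cells pretreated 1 hr with compounds (up to 57.5 uM final), then stimulated with LPS (250 ng/mL final) plus ATP (1.25 mM final); secreted IL-1B measured by AlphaLISA after 16 hr, decreased signal indicating inhibition.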
DT40 TDP1 CPT = growth inhibition of DT40 Tdp1-/-;hTDP1 cells with camptothecin (screen for TDP1 inhibitors) | chicken DT40 Tdp1-/-;hTDP1 cells + 20 nM CPT, ATP luminescence, 48 h | Potency, µM (top dose mostly 46.2 µM), most hits filed as inhibitors | 420,000 compounds, 12% hits; further: nearly all actives have a fitted effect of over 55% in size
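Chicken DT40 Tdp1-/- cells stably complemented with human TDP1 were seeded at 400 cells/well in medium containing 20 nM camptothecin, exposed to pin-transferred compounds, and grown at 37 °C for at least 48 hr. Viability was read as ATP luminescence.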
TDP1 cell noCPT = qHTS for Inhibitors of human tyrosyl-DNA phosphodiesterase 1 (TDP1): qHTS in cells in absence of CPT. DT40 Tdp1-/- hTDP1 cells, no CPT, ATP luminescence, 48 h. Potency, µM (highest dose often 46.2 µM), most hits filed as inhibitors. 420,000 compounds, 15% hits; further: nearly all actives have a fitted effect of over 55% in size
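Chicken DT40 Tdp1-/- cells stably complemented with human TDP1 were seeded at 400 cells/well with DMSO in place of 20 nM camptothecin. After compound pinning, cells grew at least 48 hr at 37 °C; viability read by CellTiter-Glo luminescence.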
HT1080 IDH1KD tx = kills HT-1080 cells with IDH1 knockdown; 360,000 compounds, 2% hits; HT-1080 IDH1 knockdown viability, ATP luminescence, 48 h; Potency, µM (doses to about 46.1 µM), actives largely listed as cytotoxic
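% activity derives from luminescence (CellTiter-Glo), normalised to DMSO and no-cell wells. HT-1080-IDH1KD cells, 750/well, had 48 h compound exposure at 37 °C.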
HT1080NT lethal = kills 2HG-producing HT-1080-NT fibrosarcoma cells. HT-1080-NT fibrosarcoma viability, CellTiter-Glo ATP luminescence, 48 h. 360,000 compounds, 1.6% hits. Potency, µM (titrated, usually from 46.1 µM), most hits filed as cytotoxic;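 further: NT is the 2HG producing partner of a matched IDH1 knockdown line; nearly all actives have a fitted effect of over 55% in size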
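Viability of the 2HG-overproducing fibrosarcoma line after 48 hours of compound exposure at 37 degrees C was determined by luminescence with CellTiter-Glo, and concentration-effect curves were then fitted and categorized.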
Hits are given with their value; 0 = inactive; ? = inconclusive; - = no result given; [ ] = another dose, or the depositor's remark. Many of the other results were omitted from the sample, so hits are more common in it than they were. Unless noted, the call rests on the fitted dose curve; in most records, active means well fitted curve in the direction sought with a large enough effect; inconclusive means small, poorly fitted or top-dose-only effect, or another doubt; inactive means no such curve, though single readings can be large; an effect the other way counts as inactive or inconclusive.

SMILES | 12-LOX inh | IL-1B inflam inh | DT40 TDP1 CPT | TDP1 cell noCPT | HT1080 IDH1KD tx | HT1080NT lethal
CCC(CC)C(=O)N(C)c1c(C)nc2c(OCc3cccc(Cl)c3)cccn12 | 0 | 0 | 21µM | 12µM | 0 | 0
CC(C)(C)C(=O)Cn1c(=N)n(Cc2ccccc2)c2ccccc21 | ? | 0 | 20.6µM | 14.6µM | ? | ?
CN(C)C1=NC[C@H](Cc2ccccc2)N1CCc1cccc(F)c1 | 0 | 0 | ? | ? | 0 | 0
O=C(Nc1ccc(N2CCN(C(=O)c3ccccc3)CC2)cc1)c1cccnc1 | 0 | -58 | 0 | 0 | 0 | 0
COc1ccc(N(CC(=O)N2CCN(c3ccccc3F)CC2)S(=O)(=O)c2c(C)noc2C)cc1 | 0 | 0 | ? | ? | 0 | 0
COc1ccc(C(=O)N2CCC3(CC2)N=C(c2ccccc2)NO3)cc1 | 0 | - | - | - | - | -
O=C(NC1CCCC1)C(c1ccc(Cl)cc1)N(Cc1ccc(F)cc1)C(=O)CCl (centres undefined) | - | ? | 2.59µM | 2.59µM | 0 | 0
COc1ccccc1NC(=O)Cn1nc2c(cc1=O)CN(C(C)=O)CC2 | 0 | - | - | - | - | -
CCOc1ccc(C(=O)N2CCN(c3cc(-c4ccc(Cl)cc4)[nH]n3)CC2)cc1OCC | 0 | - | - | - | - | -
CCOc1cccc(C(=O)NC(=S)Nc2ccc(N3CCCC3)cc2)c1 | ? | 0 | 0 | ? | 0 | 0
C=CCn1c(COc2ccccc2F)nnc1SCC(=O)c1c[nH]c2ccccc12 | 0 | 0 | 25.9µM | 23.1µM | 0 | 0
COc1ccc(OC)c(S(=O)(=O)N(C)CC(=O)Nc2ccccc2OC)c1 | ? | 0 | 0 | ? | 0 | 0
CCOC(=O)Nc1nc2ccc(Cn3cccc3)cc2[nH]1 | ? | 0 | 0.82µM | 0.58µM | ? | 3.3µM
COc1cc2c(cc1[N+](=O)[O-])-c1ccc([N+](=O)[O-])cc1C2=NO | 0 | ? | 26µM | 15µM | 0 | 0
c1ccc2c(N3CCOCC3)nc(N3CCOCC3)nc2c1 | ? | 0 | ? | ? | 0 | 0
O=C(Nc1c(N2CCCC2)c2ccccc2oc1=O)c1ccccc1 | 0 | - | - | - | - | -
CCOC(=O)N1CCN(c2ncnc3scc(-c4ccc(Cl)cc4)c23)CC1 | - | 0 | 18.4µM | ? | 0 | ?
COc1ccc(Br)cc1CNC(=O)c1ccc2nc(C(C)C)oc2c1 | 0 | - | 0 | 0 | - | -
CCCCNC(=O)c1cc(-c2ccccc2)sc1N | ? | ? | 15µM | 16µM | 0 | 0
CC(C)(C)S(=O)N1Cc2cc(C(=O)NCc3ccc4c(c3)OCO4)nc(-c3cccc(-c4cc5ccccc5o4)c3)c2[C@@H]1CCO (some centres undefined) | ? | 0 | ? | ? | ? | 23µM
Cc1cc(S(=O)(=O)N(C)C)c(C)cc1Br | 0 | - | - | - | - | -
CC(C)(C)c1nc(C(=O)NCCc2ccc(Cl)cc2)n2ccncc12 | 0[6.33 µM] | - | - | - | - | -
O=C(Cn1nc2c(cc1=O)CCCCC2)NCCc1ccco1 | 0 | - | - | - | - | -
CN(c1ccccc1)S(=O)(=O)c1cccc(NC(=O)CC(C)(C)C)c1 | 0 | 0 | 16.4µM | 14.6µM | 0 | 0
CCNc1ncc(CN2CCCC(CCc3cccc(C(F)(F)F)c3)C2)cn1 (centres undefined) | 0 | - | - | - | - | -
c1ccc(-c2nc(NCc3cccnc3)c3oc4ccccc4c3n2)cc1 | 15.8µM | 0 | ? | ? | ? | ?
O=C1C2C3C=CC(C4CC34)C2C(=O)N1/N=C/c1ccc(-c2ccc(F)cc2[N+](=O)[O-])o1 (centres undefined) | 0 | ? | ? | 23µM | 0 | 0
O=C(Cn1nnc(-c2ccccc2)n1)N/N=C/c1cc([N+](=O)[O-])ccc1O | 0 | 0 | 5.8µM | 4.1µM | 0 | 0
